We go through 60 compounds from PubChem BioAssay AID463173 (ICCB-Longwood Screening Facility, Harvard Medical School, 2010).

About 4,300 (8.3%) of roughly 52,000 compounds were called active. The list comes from a sample in which actives are over-represented; it also holds similar structures and randomly drawn compounds. Values without a mark were called inactive. Rule as the data show it: active = survival mostly below about 52% (no sharp cut-off); inactive = mostly above about 56%.

This assay deals with DeltatarO mutant. Put plainly: growth inhibition of S. aureus wild type versus tarO mutant, primary screen, teichoic acid synthesis inhibitors, RN4220, OD600 (AID 463173). To be noted: OD600, 18 h, hits give low values, screened at 18.75 µg/mL (by protocol).
Regarding `CCN1CCN(c2cc3c(cc2F)c(=O)c(S(=O)(=O)c2cc(C)cc(C)c2)cn3CC)CC1`, the survival was -1% (active). For the compound `CC(CNC(=O)CCc1cn(Cc2ccccc2Cl)c2ccccc12)c1ccccc1` (stereo not given), the survival is 66%.

As to `CCOc1ccc(-c2cc(NC(=O)c3cccc(Cl)c3)c(C(=O)OC)s2)cc1`, the survival was 77%.

Regarding `CC1(C)OC2C(CO)OC(n3ncc(=O)[nH]c3=O)C2O1` (stereo not given), the survival was 86%. On to `CC(C)(Oc1ccc(Br)cc1)C(=O)Nc1cc(-c2nc3ccccc3[nH]2)ccc1Cl`, for which the survival is 76%.

On to `CCc1nnc(SC(CC)C(=O)Nc2ccc(OC)c(Cl)c2)c2cc3occc3n12` (stereo not given), for which the survival is 72%. On to `COc1cc(Cl)c(C)cc1NC(=O)CSc1cc(=O)n(C)c2cc(Cl)ccc12`, for which the survival is 63%. On to `CCn1c2ccccc2c2cc(CN3CCN(Cc4ccco4)CC3)ccc21`, for which the survival is 81%. Take `COc1ccc(S(=O)(=O)NCc2ccc3c(c2)CCN3C(=O)c2ccc(C)cc2)cc1Cl`: the survival was 112%. Consider `Cn1c(SCC#N)nc2c(c1=O)C1(CCCCC1)Cc1ccccc1-2`, for which the survival is 103%. Turning to `Cc1ccc(CNC(=O)C2CCN(S(=O)(=O)c3ccc(F)cc3)CC2)cc1`, the survival is 62%. For `Cc1cccc(Cc2c(C)nc3nc(SCC(=O)NCc4ccccc4)nn3c2C)c1`, the survival was 40% (active).

Regarding `Cc1ccc(S(=O)(=O)Cn2nnnc2CN2CCC(Cc3ccccc3)CC2)cc1`, the survival was 100%. The same measure for `Cc1ccc(C(C)C)c(OCCn2cc(C(=O)c3ccco3)c3ccccc32)c1`: 35% (active). For the compound `CCOC(=O)c1c(NC(C)=O)sc2c(NC(C)=O)cccc12`, the survival was 69%. The same measure for `COc1ccc(N2CCN(S(=O)(=O)c3ccc4c(c3)C(C(C)C)C(=O)N4)CC2)cc1` (stereo not given): 125%; for `CCOC(=O)c1ccccc1NC(=O)COc1ccccc1-c1nnc(-c2ccccc2)o1`: 49%; for `Cc1nc2c3cccnc3nn2c(C)c1CCC(=O)NCc1ccccc1`: 110%. In the case of `Cc1ccc(N(CCO)S(=O)(=O)c2ccc(NC3=NS(=O)(=O)c4ccccc43)cc2)cc1`, the survival is 96%. With `CCCOC(=O)c1ccc(Nc2nc3ccccc3nc2-n2nc(C)cc2C)cc1` the figure was 24% (active); with `Clc1nc(Cl)nc(OCCCOc2nc(Cl)nc(Cl)n2)n1`, 94%; with `CCC1CN(C(=O)Nc2cccc3c2CCCC3)c2ccccc2O1` (stereo not given), 56%. Take `CC(C)N(C(=O)c1cc2c(Cl)nc3ccccc3c2s1)C1CCCCC1`: the survival is 16% (active).

Take `Cc1ccc(-c2nc3n(n2)C(c2ccccc2Cl)C=C(c2ccc(Cl)cc2)N3)cc1` (stereo not given): the survival is 95%.

Regarding `O=C(NC1CCS(=O)(=O)C1)Sc1ccccc1` (stereo not given), the survival is 96%. The same measure for `COc1ccc(Br)cc1CNC(=O)CCC(=O)N1CCSc2ccccc21`: 41% (active). As for `O=C(Nc1ccc2oc(-c3cccnc3)nc2c1)c1ccc(-c2ccc(Cl)cc2)o1`, the survival is 73%. As for `CCOc1cccc2sc(NC(=O)c3ccc(S(=O)(=O)N4CCc5ccccc54)cc3)nc12`, the survival was 71%. Regarding `COc1ccc(Cn2ccn(Cc3cccc(OC)c3)c(=O)c2=O)cc1`, the survival is 46% (active).

For `CCN(CC)CCCNC(=O)CCc1c(C)nc2c(c1C)c(=O)n(C)c(=O)n2C`, the survival is 96%.

For the compound `COc1cccc(C(=O)c2sc3nc(-c4ccccc4)cc(C(F)(F)F)c3c2N)c1`, the survival is 37% (active).

On to `CCC(C(=O)Nc1cc(-c2cn3cccnc3n2)ccc1C)c1ccccc1` (stereo not given), for which the survival was 91%. As for `CCn1c(=O)c2cc(C(=O)NCCCOC)sc2c2ccccc21`, the survival was 103%.

Consider `CN(Cc1ccccc1)S(=O)(=O)c1nnc(NC(=O)c2ccccc2)s1`, for which the survival is 26% (active).

For the compound `O=C(NCCc1ccc(Cl)cc1)C(=O)NCC(c1ccc2c(c1)OCO2)N1CCOCC1` (stereo not given), the survival was 117%. For the compound `CCOc1ccc(CNC(=O)c2cc3c(s2)-c2ccccc2OC3)cc1`, the survival is 71%. In the case of `COc1ccc(-c2cn(-c3ccc(C)cc3)c(S(=O)(=O)CC(=O)Nc3ccc(F)cc3)n2)cc1`, the survival is 150%. For `CCOc1ccccc1NC(=O)C(C)Sc1cc(-c2ccccc2)nc(C)n1` (stereo not given), the survival was 59%. As for `COc1cccc(C(C(=O)NCc2ccco2)N(C(=O)Cn2nnc3ccccc32)C2CC2)c1OC` (stereo not given), the survival is 107%.

With `Cc1nn2c(=O)cc(COC(=O)COc3ccc(F)cc3)nc2s1`, the survival is 94%. For the compound `COc1cccc(-c2nc(SCC(=O)NC3CCCC3)c(-c3ccc(C)cc3)[nH]2)c1`, the survival is 107%. For the compound `CCOc1ccc(NC(=O)C(C)Sc2nnc3cc(C)c4ccccc4n23)cc1` (stereo not given), the survival was 73%.

As for `O=C(NC1CCCCC1)N(Cc1nc2ccccc2c(=O)[nH]1)C1CCCC1`, the survival was 85%.

Consider `COc1cccc(CNC(=O)C2CCCN(S(=O)(=O)c3ccc4c(ccn4C)c3)C2)c1` (stereo not given), for which the survival was 124%. Turning to `Cc1ccc(Nc2nc(C)cs2)cc1`, the survival is 82%. Consider `CCN(CC)CCCNC(=O)c1ccc2c(c1)sc1nc(-c3ccc(C)cc3)cn12`, for which the survival was 24% (active). `Cc1nn(-c2ccc(Cl)cc2)c2nc(-c3cccnc3)cc(C(F)(F)F)c12`: the survival was 39% (active). Consider `CCC1CN(C(=O)NCc2ccc(F)cc2)c2ccccc2O1` (stereo not given), for which the survival was 67%. As to `COc1ccc(-c2noc(CNC(=O)c3cc(OC)c(OC)c(OC)c3)n2)cc1`, the survival was 55%. The same measure for `COc1ccc(N(CC(C)C)S(=O)(=O)c2nnc(NC(=O)c3ccco3)s2)cc1`: 41% (active); for `CCOC(=O)Cn1c(=O)n(C2CCCCC2)c2nc(-c3ccc(OCC)cc3)nc(C(N)=O)c21`: 86%. `CC(=O)c1cccc(Nc2nc(-c3cccc(C)c3)nc3ccccc23)c1`: the survival is 4% (active). Consider `CCc1ccc(OCC(=O)Nc2ccc3c(c2)c2ccccc2n3CC)c(Br)c1`, for which the survival was 6% (active). With `CCCSc1ncc(Cl)c(C(=O)Nc2ccc(S(=O)(=O)N3CCCCC3C)cc2)n1` (stereo not given), the survival was 51%.

Regarding `CS(=O)(=O)c1ccc2nc(NC(=O)c3ccccc3)sc2c1`, the survival is 81%. Take `COc1cccc(CSc2nnc(-c3ccc(F)cc3)o2)c1`: the survival was 90%. For the compound `COc1ccc(Nc2nc3ccc(Cl)cc3n3nnnc23)cc1OC`, the survival is 102%. Consider `Cc1ccc(CSc2oc(-c3cccs3)nc2S(=O)(=O)c2ccc(C)cc2)cc1`, for which the survival is 135%. Consider `Cc1cc(NC(=O)CSc2nc3c([nH]c4ccccc43)c(=O)n2-c2ccccc2F)no1`, for which the survival was 88%.

Regarding `Cc1ccccc1Cn1c(=O)n(CCCCCC(=O)NCc2ccc3c(c2)OCO3)c(=O)c2sccc21`, the survival is 101%.
